Source: PubChem BioAssay
TDP1 cell noCPT: qHTS for Inhibitors of human tyrosyl-DNA phosphodiesterase 1 (TDP1): qHTS in cells in absence of CPT | DT40 Tdp1-/- hTDP1 cells, no CPT, ATP luminescence, 48 h | Potency, µM (titrated, usually from 46.2 µM), usual class: inhibitors | 420,000 tested, 15% active | AID 686978, 2013; note: nearly all actives have a fitted effect of over 55% in size
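A cellular qHTS used chicken DT40 cells lacking endogenous Tdp1 but carrying stably transfected human TDP1. Compounds were applied without camptothecin, and cell growth kinetics were judged by ATP-dependent luminescence after ≥48 hr.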
IL-1B inflam inh: qHTS for Inhibitors of Inflammasome Signaling: IL-1-beta AlphaLISA Primary Screen; activity change, % at 57.5 µM; 360,000 tested, 4.7% active; THP-1 LPS/ATP IL-1B secretion, AlphaLISA, 16 h; stronger effect = lower value; in the data active = activity change below about -50%; inconclusive = mostly about -30% to -49%
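THP-1 cells pretreated 1 hr with compounds (up to 57.5 uM final), then stimulated with LPS (250 ng/mL final) plus ATP (1.25 mM final); secreted IL-1B measured by AlphaLISA after 16 hr, decreased signal indicating inhibition.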
DT40 TDP1 CPT: qHTS for Inhibitors of human tyrosyl-DNA phosphodiesterase 1 (TDP1): qHTS in cells in presence of CPT | chicken DT40 Tdp1-/-;hTDP1 cells + 20 nM CPT, ATP luminescence, 48 h | Potency, µM (series often up to 46.2 µM), usual class: inhibitors | 420,000 tested, 12% active; note: nearly all actives have a fitted effect of over 55% in size
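Cell growth measured by CellTiter-Glo luminescence after a minimum 48 h, 37 C compound exposure with 20 nM CPT in Tdp1-knockout DT40 cells stably expressing hTDP1, seeded 400/well; qHTS titration format.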
HepG2 viability: qHTS for Inhibitors of TGF-b: Cytotox Counterscreen; Potency, µM (titrated, usually from 46.1 µM), actives largely listed as cytotoxic; 410,000 tested, 0.76% active; HepG2 CAGA-GFP viability, ATP luminescence, 18 h; AID 588856, 2011
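CellTiter-Glo luminescence gave cytotoxicity after 18 hours at 37 degrees C. The cells were HepG2 CAGA-GFP in 1% FBS DMEM, stimulated with 500 pg/mL TGF-beta after compound addition. %Activity was normalised to no-cell wells (complete cell-killing) and DMSO (no toxicity), and curves were fitted and classified.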
TGFb inhibitor: qHTS for Inhibitors of TGF-b | HepG2 CAGA-GFP TGF-b/SMAD3 reporter, GFP fluorescence, 18 h; TGF-beta stimulated, 500 pg/mL final | Potency, µM (series often up to 46.1 µM), most hits filed as inhibitors | 410,000 tested, 1.2% active; note: nearly all actives have a fitted effect of over 65% in size
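Read-out: total well GFP (ex488/em500-530) summed from mean per-cell fluorescence. Cells: HEPG2 CAGA-GFP, 1% FBS DMEM, 18 h at 37 degrees C with 500 pg/mL final TGF-beta. Unstimulated wells served as the full-inhibition control; stimulated DMSO wells = 0%.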
TDP1 inh: qHTS Assay for Inhibitors of Tyrosyl-DNA Phosphodiesterase (TDP1) | recombinant TDP1, AlphaScreen DNA substrate cleavage | 350,000 tested, 0.28% active | Potency, µM (top dose mostly 130 µM), usual class: inhibitors | AID 485290, 2010 | Tyrosyl-DNA phosphodiesterase 1 (Homo sapiens), Q9NUW8; note: nearly all actives have a fitted effect of over 40% in size
Target sequence (Q9NUW8 whole entry, looked up): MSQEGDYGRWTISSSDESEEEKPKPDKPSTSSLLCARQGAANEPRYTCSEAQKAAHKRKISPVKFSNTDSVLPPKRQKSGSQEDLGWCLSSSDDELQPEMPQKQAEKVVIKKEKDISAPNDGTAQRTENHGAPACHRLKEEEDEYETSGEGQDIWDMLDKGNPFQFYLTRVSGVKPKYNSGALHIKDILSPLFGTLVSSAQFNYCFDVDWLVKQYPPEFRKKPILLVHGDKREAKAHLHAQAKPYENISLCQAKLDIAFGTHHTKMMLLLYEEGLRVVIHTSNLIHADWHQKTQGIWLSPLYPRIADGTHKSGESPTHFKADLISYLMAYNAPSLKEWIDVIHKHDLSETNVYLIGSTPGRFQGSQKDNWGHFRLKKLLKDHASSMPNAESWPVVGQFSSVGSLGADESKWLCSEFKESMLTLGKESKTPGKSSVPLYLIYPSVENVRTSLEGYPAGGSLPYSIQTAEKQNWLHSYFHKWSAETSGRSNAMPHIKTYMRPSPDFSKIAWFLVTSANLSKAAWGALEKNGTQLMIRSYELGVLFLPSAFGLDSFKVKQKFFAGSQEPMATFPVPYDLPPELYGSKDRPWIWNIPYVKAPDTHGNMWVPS
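Signal: AlphaScreen proximity between streptavidin donor and anti-FITC acceptor beads on intact substrate. Reaction: Tdp1 1 nM, substrate 15 nM final, 5 min RT after 15 min compound preincubation.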
A number is an active result; i = inactive; ? = inconclusive; nt = no result given; [ ] = dose if it differs, or a comment. An excerpt weighted towards active compounds, which were near 19% of everything screened. Unless noted, calls come from the whole dose curve; as a rule, active = well fitted curve in the direction sought with a large enough effect; inconclusive = small, poorly fitted or top-dose-only effect, or another doubt; inactive = no such curve, though single readings can be large; an effect the other way counts as inactive or inconclusive.

SMILES	TDP1 cell noCPT	IL-1B inflam inh	DT40 TDP1 CPT	HepG2 viability	TGFb inhibitor	TDP1 inh
COc1ccc(NC(=O)CN2C(=O)NC(C)(C3CC3)C2=O)cc1S(=O)(=O)N1CCOCC1 (configuration not stated)	i	i	i	i	i	i
COc1cccc(-c2cncnc2NCc2ccc(OC)cc2OC)c1	16µM	nt	?	nt	nt	i
COc1cc(-c2cc(C)c3cccc(OC)c3n2)cc2c1OCCN(C(=O)CC1NC(=O)c3ccccc31)C2 (configuration not stated)	i	nt	i[9.04 µM]	nt	nt	nt
CN(C)c1ccc(C(CNC(=O)c2ccccc2)N2CCc3ccccc32)cc1 (configuration not stated)	15µM	nt	7.3µM	i	i	i
Cc1oc(-c2ccc(Cl)cc2)nc1CN1CCC(C(=O)N2CCc3ccccc3C2)CC1	18µM	i	23µM	i	i	i
CC1CCCCN1C(=O)c1ccc2c(c1)N(Cc1ccc(F)cc1)C(=O)c1ccccc1S2(=O)=O (configuration not stated)	18µM	nt	?	i	i	i
CCOC(=O)c1c(C)[nH]c(C)c1S(=O)(=O)NCC(=O)Nc1cc(Cl)ccc1OC	i	nt	?	i	i	i
O=C(c1cc(=O)[nH]c2ccccc12)N(Cc1nnc(-c2ccccc2Cl)o1)C1CC1	?	i	13µM	i	i	i
CC(=O)SCC(CC(=O)c1ccc(C)cc1)C(=O)O (configuration not stated)	i	nt	i	nt	nt	nt
Cc1ccc(C)c(NC(=O)C(c2ccccc2)N2Cc3ccccc3C2=O)c1 (configuration not stated)	i	nt	?	i	i	i
N=c1c2c(n(Cc3ccc(Cl)cc3)c3c1CCC3)CCC2	2.3µM	-67	2.3µM	i	?	i
Cc1cnc(=O)[nH]c1SCc1cccc(C(F)(F)F)c1	i	i	i	i	i	i
Cc1noc(C)c1-c1cc(N(C)C)ncn1	23µM	nt	?	nt	nt	i
CCOc1ccc(C(=O)c2cn(CC(=O)Nc3cccc(OC)c3)c3cc4c(cc3c2=O)OCCO4)cc1	?	nt	i	i	?	i
COc1ccc(OC)c(N=c2ssnc2Cl)c1	12µM	i	12µM	i	i	i
CC1CCN(CCCNc2cc(NCCO)c([N+](=O)[O-])c3nonc23)CC1	i	i	i	i	i	nt
Cc1c(C(=O)Nc2ccc(F)cc2)c2ccccn2c1CCc1ccncc1	?	-52	?	i	i	i
OC(COCC(F)(F)C(F)(F)C(F)(F)C(F)F)Cn1c2ccccc2c2ccccc21 (configuration not stated)	8.2µM	-102.9	13µM	17.8µM	?	i
O=C(NCc1ccccc1)C(c1ccc(-c2ccccc2)cc1)n1c(=O)c(-c2cc3ccccc3[nH]2)nc2ccccc21 (configuration not stated)	15µM	i	?	nt	nt	nt
CCCCNC(=O)C(CC)(ONc1ccccc1C(F)(F)F)c1ccccc1OC (configuration not stated)	16.4µM	?	?	i	i	i
Cc1cc(C)c(C(=O)/C=C/c2ccco2)c(=O)[nH]1	i	?	i	i	i	15.8µM
Cc1c(OCC(=O)NCC(O)c2ccccc2)ccc2c(-c3ccccc3)cc(=O)oc12 (configuration not stated)	?	-63	?	i	i	nt
C(#Cc1ccccc1)CN1CCOCC1	i	i	i	i	i	i
Cc1nn(C(=O)c2ccccc2)c(C)c1Sc1ccc(Cl)cc1	8.2µM	nt	?	i	?	i[12.3 µM]
CCOC(=O)C1(Cc2cccc(OC)c2)CCN(Cc2cccc3cnccc23)CC1	?	i	18µM	i	i	i
SMILES	TDP1 cell noCPT	IL-1B inflam inh	DT40 TDP1 CPT	HepG2 viability	TGFb inhibitor	TDP1 inh
COc1ccc(S(=O)(=O)N2CCCCCC2)cc1NC(=O)CN(C)Cc1ccc2c(c1)OCO2	21µM	i	?	i	i	i
O=c1c2c([nH]c3ccccc13)CCCCCC2	16µM	i	23µM	i	i	i
CCc1ccc(CNC(=O)c2cc(-c3ccc(Br)s3)nc3ccccc23)cc1	18.4µM	nt	?	i	i	i
COCCNC(=O)CCC(=O)N1Cc2cccc(OC)c2Oc2ncccc21	?	nt	i	i	i	i
COc1cc(Cl)ccc1OCc1cc(C(=O)NCC(C)(C)N2CCOCC2)no1	i	i	i	i	i	nt
O=C(NCCc1ccc2c(c1)OCCO2)c1cc(F)cc(F)c1	16.4µM	i	20.6µM	i	i	i
CCn1ccnc1CNC(=O)c1ccc2oc(CCCc3ccccc3)nc2c1	i	i	?	i	i	i
COc1ccc(OCC(=O)N2CCN(c3nnc(-c4ccccc4)c4ccccc34)CC2)cc1	18µM	-66	16µM	i	i	i
CC1CC2(CCCC2)N(C(=O)c2ccccc2)Cc2ccccc21 (configuration not stated)	?	i	9.2µM	i	?	i
Cc1cc(C)c(S(=O)(=O)N2CCN(C(=O)c3ccccc3OCc3c(C)noc3C)CC2)c(C)c1	i	?	?	i	?	nt
CN1Cc2c(N3CCOCC3)nc3sc(C(=O)c4ccc(Br)cc4)c(N)c3c2CC1(C)C	5.17µM	nt	4.11µM	10µM	?	i
COc1ccc(C(=O)c2cc([N+](=O)[O-])ccc2N2CCN(C)CC2)cc1	3.3µM	i	2.6µM	i	i	i
CC(C)c1ccc(NS(=O)(=O)c2ccc3[nH]cc(C(=O)NC4CCCCC4)c(=O)c3c2)cc1	?	nt	?	i	?	nt
CC(C)n1c(SCC(=O)Nc2ccc(F)cc2)nc2c(oc3ccccc32)c1=O	?	nt	?	i	i	i
COc1ccc(-c2nc3cnc(Oc4cccc(Cl)c4)nc3n(C3CC3)c2=O)cc1	i	nt	i	nt	nt	nt
COc1cc(F)c(S(=O)(=O)N2CCN(S(=O)(=O)c3cccs3)CC2)c(F)c1	nt	nt	nt	nt	nt	i
CNc1cccc(S(=O)(=O)N2CCN(S(=O)(=O)c3ccc4c(c3)OCCO4)CC2)c1	nt	nt	nt	nt	nt	i
O=C(CCc1cccc(Cl)c1)NC1CCCN(Cc2ccccc2F)C1 (configuration not stated)	i	i	i	i	i	i
CC(C)OC(=O)C(C#N)c1nc2ccccc2nc1N1CCCC1 (configuration not stated)	?	i	i	i	i	i
Cc1cc2nc3ccc(N(C)C)cc3nc2cc1N	15µM	?	?	i	i	nt
Cc1cc(C)cc(NC(=O)CN(c2cccc(C)c2C)S(=O)(=O)c2ccccc2)c1	21µM	nt	16µM	i	i	nt
COc1cc(C2c3c(-c4cc(C)cc(C)c4O)n[nH]c3C(=O)N2CCCO)cc(OC)c1OC (configuration not stated)	i	?	i	i	i	i
CC(=O)Nc1ccc(N(C(=O)Cn2nnc3ccccc32)C(C(=O)NCc2ccccc2)c2ccc(C)cc2)cc1 (configuration not stated)	?	nt	?	i	i	i
O=C(Nc1ccccc1)OCCOc1ccccc1Br	i	i	?	i	i	nt
O=C(COC(=O)/C=C/c1ccc(S(=O)(=O)N2CCOCC2)cc1)NCc1ccccc1	13µM	i	7.3µM	i	i	i
CCCOC(=O)c1cccc(Nc2nc(C(=O)OCC)nc3ccccc23)c1	13µM	nt	16.4µM	i	?	nt
